Out of some 5,500 compounds screened, about 2,000 (36%) were called active. Roughly 18% stayed inconclusive and do not appear here. No stated cut-off is given here; in the data, active means normalized growth mostly below about 0.91 (no sharp cut-off); inconclusive means no clear call, values can overlap the other calls; inactive means mostly above about 0.92. The list shows a part of the results.
Test: chemical genetic growth profiling, strain panel (AID 1159580);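 further: tested at 20 µM; growth read once vehicle control cultures reached saturation at 30 °C; 1 = growth at the plate median or of vehicle wells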
Conditions: S. cerevisiae deletion strains, growth OD
[1] = locus YAR019C, strain CDC15, stronger effect = lower value
[2] = locus YBL105C, strain PKC1, stronger effect = lower value
[3] = locus YBR135W, strain CKS1, stronger effect = lower value
[4] = locus YBR136W, strain MEC1, stronger effect = lower value
[5] = locus YBR160W, strain CDC28, stronger effect = lower value
[6] = locus YDL017W, strain CDC7, stronger effect = lower value
[7] = locus YDL028C, strain MPS1, stronger effect = lower value
[8] = locus YDL101C, strain DUN1, stronger effect = lower value
[9] = locus YDL108W, strain KIN28, stronger effect = lower value
[10] = locus YDL132W, strain cdc53, stronger effect = lower value
[11] = locus YDL214C, strain PRR2, stronger effect = lower value
[12] = locus YDR052C, strain DBF4, stronger effect = lower value
[13] = locus YDR054C, strain cdc34, stronger effect = lower value
[14] = locus YDR226W, strain ADK1, stronger effect = lower value
[15] = locus YDR477W, strain SNF1, stronger effect = lower value
[16] = locus YER123W, strain YCK3, stronger effect = lower value
[17] = locus YER133W, strain GLC7, stronger effect = lower value
[18] = locus YFL009W, strain cdc4, stronger effect = lower value
[19] = locus YFL029C, strain CAK1, stronger effect = lower value
[20] = locus YFR003C, strain YPI1, stronger effect = lower value
[21] = locus YFR019W, strain FAB1, stronger effect = lower value
[22] = locus YFR028C, strain CDC14, stronger effect = lower value
[23] = locus YGR040W, strain KSS1, stronger effect = lower value
[24] = locus YGR052W, strain FMP48, stronger effect = lower value
[25] = locus YGR092W, strain DBF2, stronger effect = lower value
[26] = locus YHR030C, strain SLT2, stronger effect = lower value
[27] = locus YHR079C, strain IRE1, stronger effect = lower value
[28] = locus YHR082C, strain KSP1, stronger effect = lower value
[29] = locus YHR205W, strain SCH9, stronger effect = lower value
[30] = locus YIL147C, strain SLN1, stronger effect = lower value
[31] = locus YJL095W, strain BCK1, stronger effect = lower value
[32] = locus YJL128C, strain PBS2, stronger effect = lower value
[33] = locus YJL157C, strain FAR1, stronger effect = lower value
[34] = locus YJR016C, strain ILV3, stronger effect = lower value
[35] = locus YJR066W, strain TOR1 (second series), stronger effect = lower value
[36] = locus YJR066W, strain TOR1, stronger effect = lower value
[37] = locus YKL048C, strain ELM1, stronger effect = lower value
[38] = locus YKL067W, strain YNK1, stronger effect = lower value
[39] = locus YKL101W, strain HSL1, stronger effect = lower value
[40] = locus YKL193C, strain SDS22, stronger effect = lower value
[41] = locus YKL203C, strain TOR2, stronger effect = lower value
[42] = locus YLR113W, strain HOG1, stronger effect = lower value
[43] = locus YLR133W, strain CKI1, stronger effect = lower value
[44] = locus YLR403W, strain SFP1, stronger effect = lower value
[45] = locus YML070W, strain DAK1, stronger effect = lower value
[46] = locus YMR001C, strain CDC5, stronger effect = lower value
[47] = locus YMR205C, strain PFK2 (second series), stronger effect = lower value
[48] = locus YMR277W, strain FCP1, stronger effect = lower value
[49] = locus YNL006W, strain LST8, stronger effect = lower value
[50] = locus YNL020C, strain ARK1, stronger effect = lower value
[51] = locus YNL161W, strain CBK1, stronger effect = lower value
[52] = locus YNL183C, strain NPR1, stronger effect = lower value
[53] = locus YNL207W, strain RIO2, stronger effect = lower value
[54] = locus YNL222W, strain SSU72, stronger effect = lower value
[55] = locus YNL307C, strain MCK1 (second series), stronger effect = lower value
[56] = locus YOL078W, strain AVO1, stronger effect = lower value
[57] = locus YOL136C, strain PFK27, stronger effect = lower value
[58] = locus YOR061W, strain CKA2, stronger effect = lower value
[59] = locus YOR119C, strain RIO1, stronger effect = lower value
[60] = locus YOR231W, strain MKK1, stronger effect = lower value
[61] = locus YOR329C, strain SCD5, stronger effect = lower value
[62] = locus YPL031C, strain PHO85, stronger effect = lower value
[63] = locus YPL153C, strain RAD53, stronger effect = lower value
[64] = locus YPL204W, strain HRR25, stronger effect = lower value
[65] = locus YPL209C, strain IPL1, stronger effect = lower value
[66] = locus YPL256C, strain CLN2, stronger effect = lower value
[67] = locus YPR025C, strain CCL1, stronger effect = lower value
[68] = locus YPR106W, strain ISR1, stronger effect = lower value
[69] = locus YPR111W, strain DBF20, stronger effect = lower value
[70] = strain NNK1, stronger effect = lower value
[71] = strain TSCII, stronger effect = lower value

Measured: normalized growth

CC(NC(=S)N/N=C\c1ccccc1O)c1ccccc1 (stereo not drawn)
inactive: [1] 0.984 | [2] 0.982 | [3] 0.971 | [4] 0.975 | [5] 0.974 | [6] 0.974 | [7] 0.981 | [8] 0.977 | [9] 0.969 | [10] 0.973 | [11] 0.973 | [12] 0.986 | [13] 0.951 | [14] 0.97 | [15] 0.927 | [16] 0.905 | [17] 0.953 | [18] 0.972 | [19] 0.974 | [20] 0.979 | [21] 0.99 | [22] 0.982 | [23] 0.944 | [24] 1.06 | [25] 0.897 | [27] 0.951 | [28] 1.03 | [29] 1.01 | [30] 0.985 | [31] 0.87 | [32] 0.986 | [33] 0.966 | [34] 0.977 | [35] 0.944 | [36] 0.943 | [37] 0.972 | [38] 0.992 | [39] 0.978 | [40] 0.976 | [41] 0.98 | [42] 0.966 | [43] 0.97 | [44] 0.939 | [45] 0.964 | [46] 0.979 | [47] 0.977 | [48] 0.971 | [49] 0.991 | [50] 0.964 | [51] 0.984 | [52] 0.896 | [53] 0.976 | [54] 0.974 | [55] 0.933 | [56] 0.978 | [57] 0.984 | [58] 0.959 | [59] 1.04 | [60] 0.981 | [61] 0.983 | [62] 0.927 | [63] 0.929 | [64] 0.922 | [65] 0.979 | [66] 0.944 | [67] 0.979 | [68] 0.992 | [69] 0.983 | [70] 0.992 | [71] 0.978
active: [26] 0.772

COc1ccccc1NC(=S)N/N=C\c1ccccc1O
inactive: [1] 0.962 | [2] 0.968 | [3] 0.967 | [4] 0.965 | [5] 0.967 | [6] 0.967 | [7] 0.96 | [8] 0.978 | [9] 0.954 | [10] 0.965 | [11] 0.941 | [12] 0.973 | [13] 0.957 | [14] 0.959 | [15] 0.938 | [16] 0.928 | [17] 0.942 | [18] 0.965 | [19] 0.953 | [20] 0.97 | [21] 0.976 | [22] 0.966 | [23] 0.939 | [24] 1.02 | [25] 0.891 | [26] 0.903 | [27] 0.956 | [28] 0.964 | [29] 0.98 | [30] 0.961 | [31] 0.978 | [32] 0.957 | [33] 0.951 | [34] 0.979 | [35] 0.903 | [36] 0.942 | [37] 0.962 | [38] 0.955 | [39] 0.948 | [40] 0.964 | [41] 0.971 | [42] 0.955 | [43] 0.942 | [44] 0.916 | [45] 0.973 | [46] 0.958 | [47] 0.959 | [48] 0.966 | [49] 0.97 | [50] 0.955 | [51] 0.967 | [52] 0.975 | [53] 0.97 | [54] 0.967 | [55] 0.949 | [56] 0.968 | [57] 0.967 | [58] 0.931 | [59] 0.941 | [60] 0.967 | [61] 0.969 | [62] 0.93 | [63] 0.937 | [64] 0.941 | [65] 0.967 | [66] 0.929 | [67] 0.968 | [68] 0.969 | [69] 0.978 | [70] 0.986 | [71] 0.969

CC(C)(C)NC(=S)N/N=C\c1ccccc1O
inactive: [1] 0.954 | [2] 0.957 | [3] 0.958 | [4] 0.958 | [5] 0.947 | [6] 0.96 | [7] 0.951 | [8] 0.964 | [9] 0.947 | [10] 0.95 | [11] 0.924 | [12] 0.97 | [13] 0.943 | [14] 0.961 | [15] 0.876 | [16] 0.848 | [17] 0.882 | [18] 0.928 | [19] 0.947 | [20] 0.955 | [21] 0.95 | [22] 0.957 | [23] 0.875 | [24] 0.954 | [25] 0.692 | [26] 0.901 | [27] 0.806 | [28] 0.931 | [29] 0.972 | [30] 0.953 | [31] 0.941 | [32] 0.949 | [33] 0.891 | [34] 0.954 | [35] 0.878 | [36] 0.789 | [37] 0.947 | [38] 0.897 | [39] 0.917 | [40] 0.951 | [41] 0.968 | [42] 0.915 | [43] 0.926 | [44] 0.867 | [45] 0.902 | [46] 0.95 | [47] 0.941 | [48] 0.93 | [49] 0.945 | [50] 0.903 | [51] 0.955 | [52] 0.955 | [53] 0.954 | [54] 0.944 | [55] 0.841 | [56] 0.955 | [57] 0.904 | [58] 0.882 | [59] 0.909 | [60] 0.828 | [61] 0.959 | [62] 0.867 | [63] 0.865 | [64] 0.837 | [65] 0.941 | [66] 0.949 | [67] 0.954 | [68] 0.968 | [69] 0.949 | [70] 0.967 | [71] 0.94

Reference: PubChem BioAssay AID1159580 (chemical genetic matrix, 2015)
